# Test results from the OligoGym collection.
# Target: HDHD2
# Assay: pooled miR-30 sensor sort-seq; sequence = guide strand
# Settings: shRNA
# Also: reference of the scale not given here.
row,Sequence,sensor-assay potency score (higher = more potent)
1,TAAACTTCTGGCTGCAGTCAGA,-0.973
2,TTTGAAATCAGGTAGTGCCCGA,-0.154
3,TAACAGGTCTTGCTTGCTCTCT,-0.886
4,TTTCTTCATCTGATGCTCGATA,-0.755
5,TTTCTCAACCTTTCTAACAGGT,0.329
6,TTCCTTTGAAATCAGGTAGTGC,-0.746
7,TTGCTATCAGAGGTGCTCCATC,-0.808
8,TTCCGCTCTAGTAAACTTCTGG,0.0507

# Target: HEATR8
# Assay: as above
# Settings: shRNA
row,Sequence,sensor-assay potency score (higher = more potent)
1,TTGAACTTGTGCTCCAGGTGGT,0.565
2,TTGGCGGTCTTCTCAGACCTGC,-0.945
3,TTCAGGTTCAGCTTGGAGGTGT,0.381
4,TTGAGTGATGGTCACGCTCAAA,-1.7
5,TACCACTCCAGCACCGAGCTGA,-0.0285
6,TTCACCACTTTCACCACCCAGC,-0.301
7,TTCTTTATCATGGTCTTCTTTT,-1.04
8,TTCAACACAGAGACATTGGTGT,0.958
9,AACATGACTGAGCACTTCCGGA,-0.961
10,TAACAGGGTCTTCACACACTTC,-1.46
11,TTGGTCTCTTCCTTATCTCTGG,-0.426
12,TAACACACCCATGAGTTCCCGT,-0.71

# Target: HECTD1
# Assay: as above
# Settings: shRNA
row,Sequence,sensor-assay potency score (higher = more potent)
1,TGCATCAGTAGCATCAACCTTG,0.0486
2,TTTACTTCGAATACAATCTATA,-1.13
3,TTGCGTACAACCGTGAGCCTGG,0.726
4,TTAATTGTTCACACCAGTCTGG,-0.677
5,TCGAATACAATCTATAAGCTGC,0.194
6,TTGACTACAATCTTGTTTCATA,-0.725
7,TAAGTCCTCATCATCATCGAGC,-0.93
8,TAGCACATAATCATCATCCCAT,0.659
9,TAGAGTTGAACAACCAGTGGTA,0.312
10,TTAACTTTCGAATTAACGCAAC,-1.04
11,TAAGAGGTCGTTGTGAAGCTGC,-0.0408

# Target: HEPH
# Assay: as above
# Settings: shRNA
row,Sequence,sensor-assay potency score (higher = more potent)
1,TACAGCTTTCTTGTATCTGGAA,-0.122
2,AATGTAACCATAACTGTCCTTC,-0.181
3,TAGTAGATTCTAGCACTCCATG,-1.17
4,TTGCGTCGTAGCTTTCTCTGTC,0.593
5,TATAGTAGATTCTTGCAGCTTG,0.849
6,TATCCTCTGAAAGCAGTCGGAA,-1.21
7,TTGTCAGACTTTAAGAAGCTGG,-0.791
8,TAGCTTTCTCTGTCGATGTTGG,-0.344
9,TAGATGGTCTTCTTGTAGGTTC,-0.407
